Measured values from PubChem BioAssay (NCI).
Compounds without any hit were thinned out: in the full panel of roughly 83,000, 20% have a hit.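 Percent growth is the endpoint: 0 to 100 indicates growth inhibition (40 means 60% inhibition), 0 means no net growth, and negative values indicate cell death.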 Values without a mark were called inactive. Active and inactive are the calls of the source. The calls were made as follows: active = growth percent below 10; inactive = the rest.

Legend:
Test in all cases: NCI-60 one-dose screen, 48 h (100 = growth as untreated, 0 = no growth, -100 = all killed)
Conditions in all cases: 10 µM unless noted
DU-145 prostate = tested on: DU-145 prostate
K-562 leukemia = tested on: K-562 leukemia
MALME-3M melanoma = tested on: MALME-3M melanoma
MDA-MB-231 breast = tested on: MDA-MB-231 breast
RXF 393 renal = tested on: RXF 393 renal
SF-268 CNS = tested on: SF-268 CNS
SF-295 CNS = tested on: SF-295 CNS
SF-539 CNS = tested on: SF-539 CNS
UACC-257 melanoma = tested on: UACC-257 melanoma
M14 melanoma = tested on: M14 melanoma

SMILES	growth (DU-145 prostate)	growth (K-562 leukemia)	growth (MALME-3M melanoma)	growth (MDA-MB-231 breast)	growth (RXF 393 renal)	growth (SF-268 CNS) [%]	growth (SF-295 CNS)	growth (SF-539 CNS)	growth (UACC-257 melanoma)	growth (M14 melanoma)
Cc1ccc(NC(=O)c2ccc(CN3CCN(C)CC3)cc2)cc1Nc1nc(-c2cccnc2)cs1	76.5%	3.08% (active)	-9.2% (active)	33.8%	32.9%	70.8	3.18% (active)	-81.5% (active)	17%	35.5%
COc1ccc(C(=O)c2cc(OC)c(OC)c(OC)c2)cc1/C=C/C(=O)c1ccc(F)cc1	85.5%	9.61% (active)	65.6%	68.4%	88.3%	77	84.3%	51.8%	86.6%	72.5%
CCNC(=O)C#Cc1ccc2c(C(=Nc3ccc(CN(C)C)cc3)c3ccccc3)c(O)[nH]c2c1	44.3%	9.16% (active)	-11.3% (active)	3.36% (active)	-33.7% (active)	47.8	59.8%	-6.1% (active)	-36.3% (active)	-33.7% (active)
CC[C@@H]1C(=O)N(C)c2cnc(Nc3ccc(C(=O)NC4CCN(C)CC4)cc3OC)nc2N1C1CCCC1	9.68% (active)	0.167% (active)	-15.9% (active)	17%	-3.01% (active)	15.5	11%	-82.4% (active)	-9.29% (active)	-25.9% (active)
CCN(CCO)CCCOc1ccc2c(Nc3cc(CC(=O)Nc4cccc(F)c4)[nH]n3)ncnc2c1	56.6%	32%	-17.5% (active)	39.4%	86.1%	56.2	65.4%	25.8%	-23.2% (active)	4.94% (active)
O=C(Nc1cccc(Cl)c1)Nc1ncc(CCNc2ncnc3ccsc23)s1	50.6%	13.8%	19%	41.5%	-0.457% (active)	39.4	20%	24%	11.5%	10.3%
CN1CCN(c2ccc(OC(F)(F)F)c(Nc3ncc4c(n3)-c3c(c(C(N)=O)nn3CCO)CC4)c2)CC1	10.2%	8.71% (active)	83.6%	32.1%	32.9%	35.6	33.4%	3.87% (active)	47.6%	10.2%
CNC(=O)c1cccc2cc(Oc3ccnc4cc(OCC5(N)CC5)c(OC)cc34)ccc12	77.7%	19.5%	74.3%	60.8%	39.8%	52.4	58.4%	12.6%	90.2%	56.1%
C=CCN(/C=C1/C(=O)O[C@H](COC)[C@@]2(C)C1=C(O)C(=O)C1=C2[C@H](OC(C)=O)C[C@]2(C)C(=O)CC[C@@H]12)CC=C	26.6%	40.9%	-1.8% (active)	42%	-41.1% (active)	29.9	5.72% (active)	-19.1% (active)	15.8%	28.2%
CC(C)(C)OC(=O)N1CCC(O)[C@@H](O[Si](c2ccccc2)(c2ccccc2)C(C)(C)C)[C@H]1/C=C/c1ccccc1 (stereo not given in full)	57.6%	38.7%	47.3%	49.5%	6.38% (active)	52.5	36.7%	57.1%	40.8%	50%
